In the library only some 3.9% were active in any assay of this set; here they are far more common.
Bead autofluor = flagged as autofluorescent in microsphere protease counterscreen. compound autofluorescence counterscreen, microsphere flow cytometry; hits give high values. fluorescence intensity (test concentration not listed). actives 3.1% (n = 360,000). AID 624483; in the data active = fluorescence intensity above about 16000; inconclusive = no clear call, values can overlap the other calls
MazEF act = MazEF (E. coli) toxin RNase activation | AID 504720 | FAM/BHQ RNA-DNA oligo cleavage fluorescence, 5 h | P0AE70 | actives 0.32% (n = 350,000) | activation, % at 20 µM; in the data active = activation above about 50%
BoNT F protease = blocks Botulinum neurotoxin F light chain protease. Multiplex microsphere protease cleavage assay, flow cytometry. inhibition, % at 10 µM. actives 0.22% (n = 360,000); in the data active = inhibition above about 35%, passing the limit was not always enough; inconclusive = no clear call, values can overlap the other calls; note: plate controls were buffer without enzyme for full effect and enzyme alone for no effect
BoNT-A LC inh2 = BoNT A light chain protease inhibition; multiplex microsphere protease substrate cleavage, flow cytometry; inhibition, % at 10 µM; actives 0.17% (n = 360,000); AID 588499; note: plate controls were buffer without enzyme for full effect and enzyme alone for no effect
Anthrax LF inh2 = inhibitors of Bacillus anthracis lethal factor protease. actives 0.12% (n = 360,000). multiplex microsphere protease cleavage assay, LF. P15917. inhibition, % at 10 µM; note: plate controls were buffer without enzyme for full effect and enzyme alone for no effect
Target sequence (P15917 whole entry, looked up): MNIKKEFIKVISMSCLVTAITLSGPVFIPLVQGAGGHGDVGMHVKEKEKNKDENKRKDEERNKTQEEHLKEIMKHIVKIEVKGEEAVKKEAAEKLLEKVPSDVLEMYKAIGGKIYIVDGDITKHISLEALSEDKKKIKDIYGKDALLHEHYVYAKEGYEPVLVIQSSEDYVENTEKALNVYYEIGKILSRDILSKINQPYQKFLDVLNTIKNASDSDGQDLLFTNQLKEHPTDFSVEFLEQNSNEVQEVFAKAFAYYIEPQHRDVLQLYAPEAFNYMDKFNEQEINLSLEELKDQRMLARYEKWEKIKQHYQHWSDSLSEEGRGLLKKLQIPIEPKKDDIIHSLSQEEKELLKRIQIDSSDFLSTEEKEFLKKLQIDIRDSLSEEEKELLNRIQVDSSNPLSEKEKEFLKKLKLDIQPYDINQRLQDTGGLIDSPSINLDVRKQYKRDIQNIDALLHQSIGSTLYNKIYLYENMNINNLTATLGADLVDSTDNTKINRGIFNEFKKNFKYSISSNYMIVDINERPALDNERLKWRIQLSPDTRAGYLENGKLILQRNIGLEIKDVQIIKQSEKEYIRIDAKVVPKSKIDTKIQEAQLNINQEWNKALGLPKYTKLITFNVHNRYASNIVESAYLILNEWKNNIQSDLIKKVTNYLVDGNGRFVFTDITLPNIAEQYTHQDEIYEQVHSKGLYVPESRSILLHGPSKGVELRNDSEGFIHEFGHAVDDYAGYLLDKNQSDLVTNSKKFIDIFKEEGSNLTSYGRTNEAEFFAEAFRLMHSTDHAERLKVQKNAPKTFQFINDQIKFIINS
Vc quorum ag = inducers of Vibrio cholerae quorum light production without autoinducers | V. cholerae BH1578 lux reporter, luminescence, 6 h | activation, % at 18.7 µM | actives 0.16% (n = 350,000) | AID 588436; in the data active = activation mostly above about 9.7%, no sharp cut-off; inconclusive = no clear call, values can overlap the other calls; inactive = mostly below about 3.7%
Active calls of the source: *; i = inactive; u = inconclusive; x = no result given. Cut-off read from the data, not from the text of the source, unless noted: active = inhibition above about 30%; inconclusive = no clear call, values can overlap the other calls; inactive = below that.

SMILES	Bead autofluor	MazEF act	BoNT F protease	BoNT-A LC inh2	Anthrax LF inh2	Vc quorum ag
CC(=O)c1c(C)[nH]c(C(=O)OCC(=O)c2ccc(Br)cc2)c1C	3704	7	3	0	10	-1
COc1ccc(CNCC(O)(c2ccc(Cl)cc2)c2ccc(Cl)cc2)cc1	21174*	-1	-16	-2	-6	0
CCCCn1c(Nc2ccccc2)nc2ccccc21	16689*	-6	-4	-1	-2	-1
Cc1sc2ncn(CC(=O)NCc3ccccc3)c(=O)c2c1C	4005	-11	-8	0	-5	i
CCOC(=O)C1(CCOc2ccccc2)CCN(Cc2ccc(F)c(OC)c2)CC1	4428	-4	40*	0	-18	i
CCN(CC)Cc1c[nH]c2ccccc12	3673	4	-13	0	-3	-1
Cc1c(OCC(=O)NCc2ccncc2)ccc2c3c(c(=O)oc12)CCCC3	2715	53*	31	12	7	0
C=CCN=C(NC#N)SCCc1ccccc1	20089*	-5	-5	-3	-7	-2
CCN(CC)S(=O)(=O)c1cccc(NC(=O)COC(=O)CCc2nc3ccccc3s2)c1	11545	-3	-12	0	-4	0
COc1cc(/C=N/NC(=O)c2cccnc2)ccc1OS(=O)(=O)c1ccc(F)cc1	20771*	2	-8	-3	1	i
CCN1/C(=C\C=C\C2=[N+](CC)c3ccccc3C2(C)C)C(C)(C)c2ccccc21	3370	i	-28	92*	29	-4
COc1ccccc1NC(=O)c1ccc2c(c1)N(CC(=O)NC(C)(C)C)C(=O)C(C)(C)O2	3464	6	12	1	4	-9
CN(C)CCCN1C(=O)c2cccc3cccc(c23)C1=O	3724	4	9	-1	0	-1
Cc1ccc(C(=O)C(OC(=O)CN2C(=O)c3ccccc3C2=O)c2ccccc2)cc1 (centres undefined)	10662	3	-5	0	2	0
CCN1CCN(c2nc3ccccn3c(=O)c2/C=C(\C#N)S(=O)(=O)c2ccccc2)CC1	4035	0	u	u	33*	i
CCOC(=O)Cc1csc(NC(=O)c2c(-c3c(F)cccc3Cl)noc2C)n1	21863*	-13	5	4	-5	1
O=C(CNC(=O)c1ccc(=O)[nH]c1)Nc1ccc(F)c(F)c1	4016	6	-5	2	13	2
COc1ccc(OC)c(C2C(C(=O)c3ccc(C)o3)=C(O)C(=O)N2CCN2CCOCC2)c1 (centres undefined)	5480	11	2	-1	3	i
COC(=O)CC1SC(=O)NC1=Nc1ccccc1 (centres undefined)	23324*	-1	0	1	1	i
Cc1cccc(Cn2ccc(NC(=O)c3ccc4c(c3)OCO4)n2)c1	3173	1	2	0	0	i
Cc1cc(=O)[nH]c(SCCCOc2ccc(F)cc2)n1	23808*	-6	-1	0	1	0
CCCCN(C(=O)c1cc(S(=O)(=O)N2CCCCC2)ccc1Cl)c1c(N)n(CCC)c(=O)[nH]c1=O	3874	-5	-1	0	-6	-1
CNc1oc(-c2cccs2)nc1S(=O)(=O)c1ccccc1	4337	7	-3	-1	-7	-1
Cc1ccc(-c2noc(CSc3nnc(Cc4ccccc4)n3-c3ccc(Cl)cc3)n2)cc1	8330	-9	-5	0	-5	i
C=CCn1c(SCC(=O)C(C)(C)C)nnc1-c1cccs1	23404*	0	0	0	0	-2
SMILES	Bead autofluor	MazEF act	BoNT F protease	BoNT-A LC inh2	Anthrax LF inh2	Vc quorum ag
CN(C)C1(CN=Cc2cc(Cl)cc([N+](=O)[O-])c2O)CCCCC1	3284	1	-8	1	10	0
CS(=O)(=O)c1ccc2nc(NC(=O)c3ccc(S(=O)(=O)NCC4CCCO4)cc3)sc2c1 (centres undefined)	4316	5	1	-1	-2	0
COCCn1c(SCC(=O)Nc2cccc(C(=O)OC)c2)nc2ccccc2c1=O	16194*	2	-1	1	-2	0
CSc1ccc(/C=N/n2c(C)nnc2C)cc1	2027	14	1	0	-2	0
COC(=O)C1=C(C)N=C2SCCC(=O)N2C1c1ccc(C(=O)OC)cc1 (centres undefined)	24822*	3	-7	-3	-1	i
COC(=O)C(C)(C)ONC(=O)Nc1ccc(C)cc1	2497	6	-8	0	2	2
Cc1ccc([N+](=O)[O-])cc1NC(=O)CCCOc1ccccc1	16846*	0	-1	0	-3	i
COc1cccc(/C=N/n2c(-c3cc(C)[nH]n3)n[nH]c2=S)c1OC	3582	12	u	-4	0	-1
OC(CSc1ccc(F)cc1)CN1CCN(c2ccccc2)CC1 (centres undefined)	5101	4	2	0	-4	0
CCC(Sc1nc2ccccc2c(=O)n1CC1CCCO1)C(=O)NCc1cccnc1 (centres undefined)	20816*	-1	-4	u	-3	-2
COc1ccc(Cn2cnc3c(N)c(C)c(C)cc32)cc1	4602	3	-11	-3	-9	0
Cc1ccn2c(=O)nc(SCC(=O)NC3CCCC3)nc2c1	u	0	u	2	2	i
COC(=O)C1=CN(c2cccc(C)c2)C=C(C(=O)OC)C1c1cc(OC)c(O)c([N+](=O)[O-])c1	22321*	2	2	2	0	i
COc1ccc(-c2ccc(C3C(C#N)=C(N)Oc4n[nH]c(C)c43)o2)cc1 (centres undefined)	21391*	6	-4	u	-1	i
Cc1cccc(-n2nnnc2SCC(=O)c2cc(C)n(Cc3ccco3)c2C)c1	22516*	-26	0	u	0	3
NC(c1csc(Nc2ccccn2)n1)C1CCCCC1 (centres undefined)	2742	x	-4	0	-2	0
CCOC(=O)C1=C(C)NC2=C(C(=O)CCC2)C1c1cccnc1 (centres undefined)	23612*	-15	-6	-2	0	3
Cc1ccc2nc(C)/c(=N\O)c(C)nc2c1	16928*	4	-5	-2	-1	-1
Cc1ccc(NC(=O)CC2S/C(=N/N=C/c3ccco3)NC2=O)cc1Cl (centres undefined)	2640	-7	-4	0	-3	i
